Targets with a hit are over-represented here; the source holds about 8,800 in all. About 0.5% of all pairs of compound and target were hits.
Assays:
Test in all cases: log2 fold change, soluble protein after heating vs DMSO (PISA); higher = thermal stabilisation; K562 lysate, 10 uM; active = over 0.2 and 3.5 SD of the protein, either way, in both replicates (recomputed)
[1] = compound: CCCS(=O)(=O)Nc1ccc(F)c(C(=O)c2c[nH]c3ncc(-c4ccc(Cl)cc4)cc23)c1F [vemurafenib]
Method in brief: (§1)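 Dounce homogenisation of K562 pellets in PBS pH 7.4 with 1 mM MgCl2 produced a crude extract, used at 1 mg/mL protein. Exposure to 10 μM compound lasted 30 min, and aliquots were then heated for 3 min across 48°C-58°C, pooled and brought to 0.5% NP-40 at 4°C. The supernatant after 21,000xg for 90 min was quantified by TMTpro 16plex LC-MS/MS with channel sums equalised. Duplicate values are given as log-two fold change in thermal stability relative to solvent controls.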

[2] = compound: CCCS(=O)(=O)Nc1ccc(F)c(C(=O)c2c[nH]c3ncc(Cl)cc23)c1F
Method in brief: as §1

[3] = compound: CCN(CCCOc1ccc2c(Nc3cc(CC(=O)Nc4cccc(F)c4)[nH]n3)ncnc2c1)CCOP(=O)(O)O [barasertib]
Method in brief: as §1

[4] = compound: CC[C@@H]1C(=O)N(C)c2cnc(Nc3ccc(C(=O)NC4CCN(C)CC4)cc3OC)nc2N1C1CCCC1
Method in brief: as §1

[5] = compound: CC[C@@H]1C(=O)N(C)c2cnc(Nc3ccc(C(=O)N[C@H]4CC[C@H](N5CCN(CC6CC6)CC5)CC4)cc3OC)nc2N1C(C)C [volasertib]
Method in brief: as §1

[6] = compound: CCn1c(C(=O)N(C2CC2)C2CC2)cc2c3c(ncn3C)c(Nc3cc(C)n(C)n3)nc21
Method in brief: as §1

[7] = compound: CCn1cc(-c2ccnc3[nH]c(-c4cccc(CN(C)C)c4)cc23)c(-c2ccc(NC(=O)N(C)C)cc2)n1
Method in brief: as §1

[8] = compound: CN1CCC(CNc2ccc3ncc(-c4cccc(OC(F)(F)F)c4)n3n2)CC1
Method in brief: as §1

[9] = compound: CN1CCN(CCOc2cc(OC3CCOCC3)c3c(Nc4c(Cl)ccc5c4OCO5)ncnc3c2)CC1 [saracatinib]
Method in brief: as §1

[10] = compound: CN1CCN(c2nc(C3=C(c4c[nH]c5ccccc45)C(=O)NC3=O)c3ccccc3n2)CC1 [sotrastaurin]
Method in brief: as §1

Measured: log2 fold change

AARS2 (UniProt Q5JTZ9)
inactive: [1] 0.041 | [2] -0.052 | [3] 0.029 | [4] -0.055 | [5] -0.037 | [6] 0.027 | [7] 0.027 | [8] -0.053 | [9] 0.003 | [10] 0.031

ARMC6 (UniProt Q6NXE6)
Chain of UniProt Q6NXE6 (Q6NXE6 whole entry, looked up): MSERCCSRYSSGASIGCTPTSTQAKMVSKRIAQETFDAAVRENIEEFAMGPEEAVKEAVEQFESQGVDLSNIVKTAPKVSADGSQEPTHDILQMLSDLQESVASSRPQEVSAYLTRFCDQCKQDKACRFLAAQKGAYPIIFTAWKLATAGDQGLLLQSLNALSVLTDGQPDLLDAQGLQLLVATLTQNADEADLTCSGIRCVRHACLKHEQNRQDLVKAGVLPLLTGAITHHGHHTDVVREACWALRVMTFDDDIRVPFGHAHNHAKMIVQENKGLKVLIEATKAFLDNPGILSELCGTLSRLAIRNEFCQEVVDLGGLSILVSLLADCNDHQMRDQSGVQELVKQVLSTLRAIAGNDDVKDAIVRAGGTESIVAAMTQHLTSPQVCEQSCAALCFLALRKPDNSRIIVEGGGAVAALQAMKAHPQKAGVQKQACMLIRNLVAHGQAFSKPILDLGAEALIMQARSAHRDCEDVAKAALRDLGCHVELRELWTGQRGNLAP
inactive: [1] -0.053 | [2] 0.02 | [3] 0.071 | [4] -0.136 | [5] -0.056 | [6] 0.019 | [7] 0.002 | [8] -0.035 | [9] 0.013 | [10] 0.019

ACIN1 isoform 5 (UniProt Q9UKV3)
inactive: [1] 0.014 | [2] 0.024 | [3] 0.009 | [4] -0.016 | [5] 0 | [6] -0.018 | [7] 0.067 | [8] -0.01 | [9] 0.006 | [10] 0.014

ARHGAP21 (UniProt Q5T5U3)
inactive: [1] 0.107 | [2] 0.073 | [3] 0.061 | [4] -0.01 | [5] -0.027 | [6] 0.037 | [7] 0.043 | [8] -0.202 | [9] 0.034 | [10] 0.023

ADK (UniProt P55263)
Chain of UniProt P55263 (P55263 whole entry, looked up): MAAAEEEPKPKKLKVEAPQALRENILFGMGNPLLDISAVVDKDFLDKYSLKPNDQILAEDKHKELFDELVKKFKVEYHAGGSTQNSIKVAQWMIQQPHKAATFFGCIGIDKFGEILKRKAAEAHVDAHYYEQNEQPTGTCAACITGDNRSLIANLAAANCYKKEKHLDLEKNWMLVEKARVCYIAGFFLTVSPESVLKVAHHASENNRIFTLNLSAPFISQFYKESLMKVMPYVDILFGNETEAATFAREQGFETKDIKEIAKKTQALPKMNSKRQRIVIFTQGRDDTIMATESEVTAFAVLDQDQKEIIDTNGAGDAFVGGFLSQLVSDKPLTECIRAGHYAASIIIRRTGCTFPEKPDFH
active: [4] 0.458 | [5] 0.437
inactive: [1] -0.052 | [2] -0.036 | [3] -0.054 | [6] -0.027 | [7] 0.044 | [8] 0.155 | [9] 0.043 | [10] 0.343

AP3D1 isoform 5 (UniProt O14617)
Chain of UniProt O14617 (O14617 whole entry, looked up): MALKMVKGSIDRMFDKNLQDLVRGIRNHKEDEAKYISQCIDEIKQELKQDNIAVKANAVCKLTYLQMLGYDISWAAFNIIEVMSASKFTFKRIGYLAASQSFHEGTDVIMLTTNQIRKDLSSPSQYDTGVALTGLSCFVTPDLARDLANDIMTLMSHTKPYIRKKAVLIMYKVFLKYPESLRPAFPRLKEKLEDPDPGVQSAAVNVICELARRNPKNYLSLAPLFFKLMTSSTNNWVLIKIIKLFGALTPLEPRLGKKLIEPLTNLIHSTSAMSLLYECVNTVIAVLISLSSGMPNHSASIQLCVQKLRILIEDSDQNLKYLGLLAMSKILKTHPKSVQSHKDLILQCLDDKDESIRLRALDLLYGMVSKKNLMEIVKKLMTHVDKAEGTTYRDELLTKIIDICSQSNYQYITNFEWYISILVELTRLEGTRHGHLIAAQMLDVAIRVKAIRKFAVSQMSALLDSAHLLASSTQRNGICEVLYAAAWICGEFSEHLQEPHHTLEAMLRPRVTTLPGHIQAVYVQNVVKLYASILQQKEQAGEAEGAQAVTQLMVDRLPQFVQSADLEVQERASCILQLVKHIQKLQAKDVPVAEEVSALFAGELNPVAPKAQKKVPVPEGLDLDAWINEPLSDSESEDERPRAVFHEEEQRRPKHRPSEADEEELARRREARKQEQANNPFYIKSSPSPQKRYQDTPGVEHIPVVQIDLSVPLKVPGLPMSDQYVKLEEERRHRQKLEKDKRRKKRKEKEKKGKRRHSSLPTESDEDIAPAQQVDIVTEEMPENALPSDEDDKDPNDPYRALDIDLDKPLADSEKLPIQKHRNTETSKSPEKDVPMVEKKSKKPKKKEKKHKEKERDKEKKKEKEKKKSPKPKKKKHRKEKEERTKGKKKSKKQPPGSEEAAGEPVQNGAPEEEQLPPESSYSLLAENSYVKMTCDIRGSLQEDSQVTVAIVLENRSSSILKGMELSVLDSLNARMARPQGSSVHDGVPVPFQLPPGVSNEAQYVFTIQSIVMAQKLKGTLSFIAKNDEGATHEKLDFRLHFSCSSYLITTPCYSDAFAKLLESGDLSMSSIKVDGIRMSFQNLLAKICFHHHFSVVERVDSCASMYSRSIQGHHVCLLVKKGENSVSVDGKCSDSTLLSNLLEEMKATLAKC
inactive: [1] -0.001 | [2] -0.002 | [3] 0.036 | [4] -0.004 | [5] 0 | [6] 0.002 | [7] -0.08 | [8] 0.034 | [9] 0.001 | [10] 0.013

ACSL1 (UniProt P33121)
Chain of UniProt P33121 (P33121 whole entry, looked up): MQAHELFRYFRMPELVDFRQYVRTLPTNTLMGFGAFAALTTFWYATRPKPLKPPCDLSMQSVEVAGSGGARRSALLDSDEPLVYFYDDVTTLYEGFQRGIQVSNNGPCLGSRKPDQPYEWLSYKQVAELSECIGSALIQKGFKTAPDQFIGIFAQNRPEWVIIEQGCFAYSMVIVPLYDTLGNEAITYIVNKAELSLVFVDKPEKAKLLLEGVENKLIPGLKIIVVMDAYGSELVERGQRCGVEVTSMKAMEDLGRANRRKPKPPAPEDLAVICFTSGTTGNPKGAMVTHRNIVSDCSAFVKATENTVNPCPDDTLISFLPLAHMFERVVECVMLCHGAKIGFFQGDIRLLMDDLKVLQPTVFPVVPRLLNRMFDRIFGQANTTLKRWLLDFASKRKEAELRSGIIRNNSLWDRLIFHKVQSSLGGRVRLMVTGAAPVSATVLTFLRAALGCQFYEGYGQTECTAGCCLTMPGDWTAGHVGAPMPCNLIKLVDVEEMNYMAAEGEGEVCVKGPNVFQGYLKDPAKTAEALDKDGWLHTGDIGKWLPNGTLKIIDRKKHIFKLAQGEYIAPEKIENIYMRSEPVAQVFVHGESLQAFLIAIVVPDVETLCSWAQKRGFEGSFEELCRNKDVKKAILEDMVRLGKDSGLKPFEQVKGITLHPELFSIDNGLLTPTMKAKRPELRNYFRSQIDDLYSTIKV
inactive: [1] 0.021 | [2] 0.023 | [3] 0.046 | [4] -0.054 | [5] -0.1 | [6] 0.038 | [7] -0.014 | [8] -0.242 | [9] -0.066 | [10] -0.002

ASPH (UniProt Q12797)
Chain of UniProt Q12797 (Q12797 whole entry, looked up): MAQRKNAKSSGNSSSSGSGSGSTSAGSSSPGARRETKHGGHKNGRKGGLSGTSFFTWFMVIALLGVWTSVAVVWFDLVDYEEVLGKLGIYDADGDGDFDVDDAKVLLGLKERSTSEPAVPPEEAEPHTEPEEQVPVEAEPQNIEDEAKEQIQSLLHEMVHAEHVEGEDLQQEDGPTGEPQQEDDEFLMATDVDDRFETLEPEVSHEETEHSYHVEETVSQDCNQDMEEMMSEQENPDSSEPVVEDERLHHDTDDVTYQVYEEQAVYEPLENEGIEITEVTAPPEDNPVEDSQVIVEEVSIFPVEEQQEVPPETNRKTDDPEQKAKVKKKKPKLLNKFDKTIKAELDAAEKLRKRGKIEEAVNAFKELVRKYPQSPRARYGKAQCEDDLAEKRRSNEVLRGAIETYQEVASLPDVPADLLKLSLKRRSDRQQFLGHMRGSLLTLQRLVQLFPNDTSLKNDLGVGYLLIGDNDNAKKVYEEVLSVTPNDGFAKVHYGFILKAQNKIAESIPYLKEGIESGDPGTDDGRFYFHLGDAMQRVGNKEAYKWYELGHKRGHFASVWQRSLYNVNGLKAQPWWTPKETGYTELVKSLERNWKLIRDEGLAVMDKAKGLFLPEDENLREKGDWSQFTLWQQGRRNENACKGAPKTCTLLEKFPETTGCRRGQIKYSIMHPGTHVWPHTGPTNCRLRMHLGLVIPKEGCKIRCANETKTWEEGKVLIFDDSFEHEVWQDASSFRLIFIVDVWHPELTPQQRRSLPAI
inactive: [1] 0.009 | [2] 0.009 | [3] -0.001 | [4] 0.03 | [5] 0.002 | [6] -0.018 | [7] 0.011 | [8] -0.024 | [9] 0.055 | [10] 0.01

ALDH1A1 (UniProt P00352)
inactive: [1] -0.027 | [2] 0.001 | [3] -0.014 | [4] -0.016 | [5] -0.005 | [6] -0.052 | [7] 0.051 | [8] -0.09 | [9] 0.272 | [10] 0.001

ASB6 (UniProt Q9NWX5)
active: [4] 0.651
inactive: [1] -0.249 | [2] -0.039 | [3] 0.109 | [5] -0.026 | [6] -0.002 | [7] 0.182 | [8] 0.075 | [9] -0.05 | [10] -0.01

AGL (UniProt P35573)
inactive: [1] -0.014 | [2] 0.002 | [3] -0.015 | [4] -0.063 | [5] -0.058 | [6] 0.013 | [7] 0.131 | [8] -0.083 | [9] 0.013 | [10] 0.049

ALDH5A1 isoform 2 (UniProt P51649)
inactive: [1] -0.016 | [2] 0.011 | [3] -0.009 | [4] -0.024 | [5] -0.001 | [6] 0.031 | [7] 0.004 | [8] 0.008 | [9] 0 | [10] -0.023

ANKRD54 (UniProt Q6NXT1)
inactive: [1] -0.031 | [2] 0.053 | [3] -0.026 | [4] 0.021 | [5] 0.006 | [6] -0.005 | [7] 0.004 | [8] 0.011 | [9] -0.004 | [10] 0.001

AGO4 (UniProt Q9HCK5)
inactive: [1] 0.033 | [2] 0.003 | [3] 0.04 | [4] -0.003 | [5] 0.017 | [6] -0.003 | [7] 0.036 | [8] 0.041 | [9] -0.011 | [10] -0.021

AMPD3 isoform 4 (UniProt Q01432)
inactive: [1] -0.021 | [2] 0.005 | [3] 0.017 | [4] -0.033 | [5] -0.026 | [6] -0.029 | [7] 0.1 | [8] -0.046 | [9] 0.043 | [10] 0.024

APOB (UniProt P04114)
inactive: [1] -0.006 | [2] 0.039 | [3] 0.03 | [4] -0.009 | [5] 0.026 | [6] -0.189 | [8] 0.092 | [9] 0.029 | [10] 0.024
active: [7] -0.224

ANAPC7 (UniProt Q9UJX3)
Chain of UniProt Q9UJX3 (Q9UJX3 whole entry, looked up): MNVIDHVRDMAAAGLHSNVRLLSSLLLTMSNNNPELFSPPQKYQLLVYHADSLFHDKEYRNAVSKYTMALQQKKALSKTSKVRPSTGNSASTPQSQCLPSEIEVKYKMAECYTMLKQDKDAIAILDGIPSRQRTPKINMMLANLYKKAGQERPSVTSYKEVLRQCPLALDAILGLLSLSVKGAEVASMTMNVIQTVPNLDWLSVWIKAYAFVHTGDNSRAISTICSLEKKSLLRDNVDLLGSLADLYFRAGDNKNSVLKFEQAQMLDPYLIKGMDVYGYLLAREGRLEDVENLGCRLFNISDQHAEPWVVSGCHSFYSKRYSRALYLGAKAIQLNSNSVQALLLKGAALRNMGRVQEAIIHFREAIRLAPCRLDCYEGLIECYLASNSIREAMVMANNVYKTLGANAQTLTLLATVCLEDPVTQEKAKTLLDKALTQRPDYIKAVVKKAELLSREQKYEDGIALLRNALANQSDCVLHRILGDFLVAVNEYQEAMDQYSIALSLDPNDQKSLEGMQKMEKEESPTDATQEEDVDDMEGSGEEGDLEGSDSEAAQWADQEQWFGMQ
inactive: [1] -0.026 | [2] 0.033 | [3] -0.02 | [4] -0.035 | [5] -0.029 | [6] 0.016 | [7] -0.022 | [8] -0.03 | [9] 0.025 | [10] -0.001

ANXA11 (UniProt P50995)
Chain of UniProt P50995 (P50995 whole entry, looked up): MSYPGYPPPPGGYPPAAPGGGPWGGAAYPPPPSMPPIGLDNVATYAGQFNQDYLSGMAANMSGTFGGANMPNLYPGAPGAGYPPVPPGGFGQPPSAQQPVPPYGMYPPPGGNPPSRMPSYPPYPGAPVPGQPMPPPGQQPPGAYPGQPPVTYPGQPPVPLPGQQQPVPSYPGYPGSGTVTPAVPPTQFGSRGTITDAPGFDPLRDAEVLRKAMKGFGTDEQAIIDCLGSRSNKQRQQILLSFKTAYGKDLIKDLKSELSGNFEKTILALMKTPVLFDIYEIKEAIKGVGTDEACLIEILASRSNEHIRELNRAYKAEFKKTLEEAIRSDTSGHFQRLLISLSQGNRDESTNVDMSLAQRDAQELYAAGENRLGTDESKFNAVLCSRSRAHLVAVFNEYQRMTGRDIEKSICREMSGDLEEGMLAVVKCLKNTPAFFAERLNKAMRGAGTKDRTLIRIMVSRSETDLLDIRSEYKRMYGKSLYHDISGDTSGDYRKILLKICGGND
inactive: [1] 0.02 | [2] -0.013 | [3] 0.002 | [4] 0.024 | [5] -0.031 | [6] 0.044 | [7] -0.049 | [8] -0.01 | [9] -0.009 | [10] -0.017

AKR1C2 (UniProt P52895)
inactive: [1] 0.001 | [2] 0.018 | [3] -0.008 | [4] 0.008 | [5] -0.018 | [6] -0.043 | [8] 0.148 | [9] 0.062 | [10] 0.006
active: [7] -0.369

AFF1 isoform 2 (UniProt P51825)
inactive: [1] -0.059 | [2] 0.007 | [3] 0.033 | [4] 0.068 | [5] -0.043 | [6] -0.023 | [7] -0.307 | [8] 0.125 | [9] -0.015 | [10] 0.029

APEX1 (UniProt P27695)
inactive: [1] 0.019 | [2] 0.017 | [3] -0.027 | [4] -0.03 | [5] -0.004 | [6] 0.043 | [8] -0.07 | [9] -0.001 | [10] 0.009
active: [7] 0.37

ACACA isoform 4 (UniProt Q13085)
inactive: [1] 0.014 | [2] 0.024 | [3] 0.043 | [4] -0.062 | [5] -0.085 | [6] 0.056 | [7] -0.025 | [8] -0.067 | [9] 0.001 | [10] 0.011

AP1G2 (UniProt O75843)
inactive: [1] -0.057 | [2] 0.044 | [3] 0.011 | [4] -0.014 | [5] -0.053 | [6] -0.003 | [7] -0.007 | [8] 0.032 | [9] -0.032 | [10] 0.022

ACAA1 (UniProt P09110)
inactive: [1] 0.034 | [2] 0.033 | [3] -0.027 | [4] 0.006 | [5] 0.036 | [6] 0.001 | [7] -0.049 | [8] 0.039 | [9] 0.002 | [10] -0.004

ABL2 (UniProt P42684)
inactive: [1] 0.233 | [2] 0.222 | [3] -0.002 | [4] 0.11 | [5] -0.05 | [6] 0.009 | [7] 0.039 | [8] -0.128 | [9] 0.254 | [10] -0.02

ARAP1 (UniProt Q96P48)
inactive: [1] -0.014 | [2] 0.006 | [3] 0.013 | [4] -0.034 | [5] -0.085 | [6] 0.029 | [7] -0.076 | [8] 0.015 | [9] -0.001 | [10] 0.006

ALDH1B1 (UniProt P30837)
inactive: [1] 0.008 | [2] 0.017 | [3] -0.022 | [4] 0.029 | [5] -0.013 | [6] -0.062 | [7] -0.015 | [8] 0.108 | [9] 0.011 | [10] 0.022

AKR1C3 (UniProt P42330)
Chain of UniProt P42330 (P42330 whole entry, looked up): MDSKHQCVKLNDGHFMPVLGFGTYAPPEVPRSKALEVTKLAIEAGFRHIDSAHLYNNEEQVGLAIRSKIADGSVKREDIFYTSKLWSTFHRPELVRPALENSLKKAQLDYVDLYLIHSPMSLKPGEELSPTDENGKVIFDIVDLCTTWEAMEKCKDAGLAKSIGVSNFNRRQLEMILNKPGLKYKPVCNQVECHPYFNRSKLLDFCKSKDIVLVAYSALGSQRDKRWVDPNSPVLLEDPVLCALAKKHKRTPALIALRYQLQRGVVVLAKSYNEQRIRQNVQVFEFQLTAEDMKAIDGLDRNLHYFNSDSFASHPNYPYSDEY
inactive: [1] 0.01 | [2] 0.023 | [3] -0.033 | [4] 0.091 | [5] -0.027 | [6] -0.05 | [7] -0.034 | [8] 0.059 | [9] 0.187 | [10] 0.044

Reference: the supplement of paper PMC10849652
